# Test results taken from the supplement of paper PMC4166925.
# ± gives the standard deviation of the averaged measurements. Whole data set: some 33,000 sequences, median “E-score (dimensionless, -0.5 to 0.5)” near -0.049, cut for the highest 2% near 0.37. This excerpt belongs to a sample that is enriched for the highest values.
# Test system: T1, PmTbr T-box DNA-binding domain (GST fusion)
# T1 sequence: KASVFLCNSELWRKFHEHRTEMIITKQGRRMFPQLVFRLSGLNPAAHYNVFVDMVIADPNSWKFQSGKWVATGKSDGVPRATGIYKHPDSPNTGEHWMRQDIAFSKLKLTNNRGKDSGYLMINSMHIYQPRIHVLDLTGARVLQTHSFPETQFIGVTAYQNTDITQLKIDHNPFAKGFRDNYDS
# Experiment: PBM E-score of 8-mer (E-score (dimensionless, -0.5 to 0.5)); Tbr is Tbrain of the sea star Patiria miniata (Pm) or the sea urchin Strongylocentrotus purpuratus (Sp); higher = stronger binding preference
# Details: the construct has about 5 more residues each side
# Protocol: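 Universal protein-binding microarray (Agilent AMADID 016060, 60-bp probes with a 35-bp variable region) incubated with 200 nM GST-fused Patiria miniata Tbr T-box DNA-binding domain (residues 272-466) in PBS pH 7.5. Scored for every ungapped 8-mer (given with its reverse complement) by the Universal PBM Analysis Suite as E-score (modified Wilcoxon-Mann-Whitney enrichment, range -0.5 to 0.5; >0.45 counts as bound) and Z-score of median probe intensity. Two replicate arrays (datasets 1 and 2).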
# 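Note: 200 nM protein in PBS on universal arrays averaged over duplicate arrays.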
row,Sequence,PBM E-score of 8-mer
1,AATACTCT,-0.111 ± 0.064
2,CGTTAACG,0.266 ± 0.015
3,CCTAACAC,0.4369 ± 0.0041
4,CCTTCACA,0.395 ± 0.014
5,CACCTGAC,0.387 ± 0.018
6,GGTCGCAA,0.205 ± 0.0044
7,AGAACCCT,-0.229 ± 0.014
8,AAGACACC,0.3306 ± 0.0024
9,AGCAGCGA,-0.0709 ± 0.041
10,GTAGAGCA,-0.196 ± 0.024
11,CGTCACCA,0.27 ± 0.054
12,CTTGTTAA,0.236 ± 0.09
13,ATGAATCA,-0.129 ± 0.0053
14,CGTCGACA,0.26 ± 0.031
15,CTTTTCTA,0.0811 ± 0.085
16,GAGTGTGC,0.2606 ± 0.00088
17,AACGGGGT,-0.136 ± 0.084
18,AAACGTTG,-0.22 ± 0.042
19,GCGTGCTA,0.261 ± 0.0046
20,TACTTTCA,0.0461 ± 0.077
21,CAGTGGTA,-0.0733 ± 0.022
22,AGGTGGTC,-0.0579 ± 0.012
23,CGAGGTCA,0.0395 ± 0.11
24,AGGGGAGG,-0.223 ± 0.07
25,CGGCCCTA,-0.249 ± 0.019

row,Sequence,PBM E-score of 8-mer
1,ATGAGAAC,-0.0696 ± 0.046
2,AAACATTC,-0.0525 ± 0.037
3,AGCAACAC,0.383 ± 0.0078
4,GACAGCGC,0.0941 ± 0.072
5,TCTGAGAA,-0.135 ± 0.0068
6,TCCCCAGA,-0.207 ± 0.12
7,GAGTCACA,0.237 ± 0.0075
8,ATCACAAA,0.0643 ± 0.013
9,CACCTACC,0.413 ± 0.015
10,AATGTGTA,0.226 ± 0.029
11,ACGGGCGC,0.0455 ± 0.05
12,CACACCTG,0.478 ± 0.0049
13,CTTGACGC,0.27 ± 0.0032
14,AGAGGGTA,-0.108 ± 0.023
15,ACACTACG,0.283 ± 0.0065
16,ACTGACAC,0.379 ± 0.012
17,TCGTTTCA,0.145 ± 0.031
18,GGGGGTTA,-0.158 ± 0.1
19,ACCCAGTA,-0.234 ± 0.012
20,GGCGTCAA,0.4094 ± 0.001
21,AATTCATC,-0.0277 ± 0.0079
22,CATGACAA,0.204 ± 0.047
23,AGTCGATA,0.147 ± 0.016
24,AATGTTAA,-0.0297 ± 0.11
25,ATAGAACC,-0.0785 ± 0.034

row,Sequence,PBM E-score of 8-mer
1,CCCCTAGG,-0.0463 ± 0.05
2,AGGCGAGA,0.401 ± 0.011
3,ACGAACTG,0.0451 ± 0.03
4,GAACACTC,0.0811 ± 0.024
5,CCATCAGG,0.0307 ± 0.054
6,CAAGCATG,-0.0451 ± 0.032
7,AGCAACAG,0.0636 ± 0.029
8,CGAAAGTC,0.0804 ± 0.023
9,AAGCGCCC,-0.0238 ± 0.0037
10,ATTGGCAC,0.385 ± 0.0064
11,ACTTGTGA,0.411 ± 0.0095
12,ACGTACTC,0.061 ± 0.028
13,AAGTGTCG,0.44424 ± 0.0003
14,GGGCGAGA,0.194 ± 0.052
15,TCTCACCA,0.372 ± 0.011
16,ACAGAGGC,0.0769 ± 0.02
17,CGGTTTGA,-0.1932 ± 0.0019
18,GGTGAAAC,0.0805 ± 0.054
19,GCTGTGAA,0.3817 ± 0.0019
20,GGCGTGCA,-0.00275 ± 0.035
21,CTCACGCC,0.3929 ± 0.00041
22,AACCTGTC,0.30927 ± 0.00016
23,CACCTGCC,0.406 ± 0.021
24,CAGAGGCA,-0.215 ± 0.071
25,ATCGACAC,0.398 ± 0.025

row,Sequence,PBM E-score of 8-mer
1,ATTTCACC,0.167 ± 0.058
2,AACCTTTA,-0.0895 ± 0.057
3,AACCTGAG,0.0264 ± 0.17
4,GGCGACAC,0.402 ± 0.019
5,ACTCACAT,-0.0309 ± 0.043
6,GGGTGTCA,0.472 ± 0.0071
7,GATTCACC,-0.167 ± 0.0053
8,AGTGTCGC,0.415 ± 0.019
9,CCGCTATC,0.177 ± 0.0022
10,ATGTGAGG,0.215 ± 0.026
11,GACTCGAC,0.0517 ± 0.016
12,CAAGTGTA,0.178 ± 0.035
13,CGGTTAGA,-0.182 ± 0.026
14,AGAGGTTC,-0.124 ± 0.022
15,AGTGTGTG,0.338 ± 0.021
16,ACCTCTTG,0.138 ± 0.027
17,GACTGACA,0.142 ± 0.069
18,ACGTGTGG,0.362 ± 0.017
19,GCTACGAC,0.00882 ± 0.05
20,ATCCATTG,-0.235 ± 0.089
21,CGTGTCTA,0.0962 ± 0.0027
22,CAGATGCG,-0.135 ± 0.048
23,CATTCAGG,0.0358 ± 0.077
24,AATTCGCG,0.303 ± 0.035
25,GCTGTTCA,0.0254 ± 0.024

row,Sequence,PBM E-score of 8-mer
1,CCTACCCC,-0.152 ± 0.039
2,AACCTCTA,-0.151 ± 0.025
3,GGAGACAC,0.142 ± 0.084
4,AGGCGCGG,0.242 ± 0.019
5,ATCGCGAT,0.38 ± 0.014
6,ATAGGTGG,0.26 ± 0.051
7,CTTCGCTC,0.00268 ± 0.066
8,GAACACCC,0.1762 ± 0.00083
9,CGTGTGGA,0.284 ± 0.0037
10,GCTTGCCC,-0.245 ± 0.0072
11,ACTTGTCA,0.4044 ± 0.0039
12,GTGTGATA,0.46 ± 0.006
13,ATCTACCG,-0.157 ± 0.067
14,GGTGTGAC,0.4864 ± 0.0033
15,ACCATTGG,-0.068 ± 0.046
16,GGATGTTA,-0.00674 ± 0.011
17,ACTGCGAC,0.0881 ± 0.0041
18,CGTATTCC,-0.23 ± 0.036
19,GTCGACGA,0.155 ± 0.015
20,CGGTGCGA,0.35 ± 0.017
21,GTTCGCGA,0.338 ± 0.019
22,GCGTGACA,0.365 ± 0.0062
23,CACTTCGG,0.363 ± 0.015
24,CAGTGTCG,0.289 ± 0.0095
25,CTGTGAAC,0.356 ± 0.0043

row,Sequence,PBM E-score of 8-mer
1,CAGCGGTA,-0.061 ± 0.018
2,CGGCTGAG,-0.1 ± 0.073
3,ATTGACAA,0.304 ± 0.043
4,CACCTATA,0.377 ± 0.018
5,GGAGGTCA,0.0158 ± 0.0067
6,AACCTAAC,0.0221 ± 0.052
7,GCCACTTA,0.232 ± 0.021
8,AACGTGTA,0.156 ± 0.04
9,CTGACTCC,-0.143 ± 0.047
10,GAAGTGTC,0.454 ± 0.0065
11,AGTGTTGC,0.3558 ± 0.0028
12,GTCAACAA,0.293 ± 0.013
13,AGGAGGTA,-0.0739 ± 0.034
14,ACTGCGAA,0.315 ± 0.012
15,ATTCACCA,0.0566 ± 0.052
16,AAGGACTT,-0.228 ± 0.067
17,GTTGCGAA,0.389 ± 0.015
18,GCTGACTA,-0.0402 ± 0.059
19,ACACACCT,0.445 ± 0.0069
20,ACACTTTC,0.408 ± 0.0072
21,CACTTGTC,0.402 ± 0.0079
22,CCACTGCC,-0.17 ± 0.095
23,TTAGCAAA,0.173 ± 0.064
24,ACACTCTG,0.2899 ± 0.00065
25,ATTCTCGG,-0.082 ± 0.071

row,Sequence,PBM E-score of 8-mer
1,TTGAGAAA,0.0227 ± 0.14
2,GAACACCA,0.0994 ± 0.0056
3,TCCGCACA,0.104 ± 0.058
4,CTCCTCAG,-0.0996 ± 0.015
5,AGTGCGAG,0.405 ± 0.021
6,CCCACTCG,0.0373 ± 0.049
7,AGTGTTAT,0.397 ± 0.016
8,GATTACGA,-0.00232 ± 0.07
9,ATCAGAAT,-0.106 ± 0.065
10,AGTGACAC,0.44 ± 0.0087
11,ATTATCCG,-0.0296 ± 0.042
12,CACTTCAG,0.255 ± 0.025
13,AAACACCC,0.227 ± 0.027
14,CACACTCC,0.402 ± 0.016
15,CGTGTCCA,0.00534 ± 0.099
16,CAAGTGCC,0.284 ± 0.029
17,AGCGTCAA,0.258 ± 0.0039
18,CGCTAACG,0.3714 ± 0.0037
19,ATGGTGTC,0.383 ± 0.02
20,AGAGTTCG,-0.201 ± 0.018
21,AGACGCTG,-0.078 ± 0.052
22,CGTGTTTC,0.126 ± 0.034
23,CGGAGTCC,-0.183 ± 0.043
